# Reference: the supplement of paper PMC8728848
# The entries come from a sample that favours the strongest signals as a whole.
# B1: Cohesin-hDC-ASGPR (Homo sapiens) (protein)
# chain: LDDLDAVRIKVDTVNAKPGDTVRIPVRFSGIPSKGIANCDFVYSYDPNVLEIIEIEPGDIIVDPNPDKSFDTAVYPDRKIIVFLFAEDSGTGAYAITKDGVFATIVAKVKEGAPNGLSVIKFVEVGGFANNDLVEQKTQFFDGGANVGDTTEPATPTTPVTTPTTTDDLDAASQNSKFQRDLVTLRTDFSNFTSNTVAEIQALTSQGSSLEETIASLKAEVEGFKQERQAGVSELQEHTTQKAHLGHCPHCPSVCVPVHSEMLLRVQQLVQDLKKLTCQVATLNNNASTEGTCCPVNWVEHQDSCYWFSHSGMSWAEAEKYCQLKNAHLVVINSREEQNFVQKYLGSAYTWMGLSDPEGAWKWVDGTDYATGFQNWKPGQPDDWQGHGLGGGEDCAHFHPDGRWNDDVCQRPYHWVCEAGLGQTSQESHHHHHH
# Assays:
# Assay in all cases: glycan array binding signal (z-score within array); higher = stronger binding
# Settings in all cases: glycan notation: IUPAC condensed, linker removed
# [1] = molecular target: Fuc(a1-2)Gal
# Procedure, shortened: (§1)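 The Consortium for Functional Glycomics database supplied 3228 glycan arrays, of which those lacking an available protein sequence were dropped. The binding signal, a within-array Z-score, was averaged across arrays of the same protein sequence and across linkers. Negative scores can be read as non-binding.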
# [2] = molecular target: Fuc(a1-2)Gal(b1-4)GlcNAc(b1-6)GalNAc
# Procedure, shortened: as §1
# [3] = molecular target: Fuc(a1-2)Gal3S(b1-4)GlcNAc
# Procedure, shortened: as §1
# [4] = molecular target: Fuc(a1-2)Gal6S(b1-3)GlcNAc
# Procedure, shortened: as §1
# [5] = molecular target: Fuc(a1-2)[Gal(a1-3)]Gal(b1-3)GlcNAc(b1-3)GalNAc
# Procedure, shortened: as §1
# [6] = molecular target: Fuc(a1-2)[Gal(a1-3)]Gal(b1-3)GlcNAc(b1-6)GalNAc
# Procedure, shortened: as §1
# [7] = molecular target: Fuc(a1-2)[Gal(a1-3)]Gal(b1-4)[Fuc(a1-3)]Glc
# Procedure, shortened: as §1
# [8] = molecular target: Fuc(a1-2)[Gal(a1-4)]Gal(b1-4)GlcNAc
# Procedure, shortened: as §1
# [9] = molecular target: Fuc(a1-2)[GalNAc(a1-3)]Gal(b1-3)GalNAc(a1-3)[Fuc(a1-2)]Gal(b1-4)GlcNAc
# Procedure, shortened: as §1
# [10] = molecular target: Fuc(a1-2)[GalNAc(a1-3)]Gal(b1-3)GlcNAc(b1-2)Man(a1-3)[Fuc(a1-2)[GalNAc(a1-3)]Gal(b1-3)GlcNAc(b1-2)Man(a1-6)]Man(b1-4)GlcNAc(b1-4)GlcNAc
# Procedure, shortened: as §1
# [11] = molecular target: Fuc(a1-2)[GalNAc(a1-3)]Gal(b1-4)GlcNAc(b1-2)Man
# Procedure, shortened: as §1
# [12] = molecular target: Fuc(a1-2)[GalNAc(a1-3)]Gal(b1-4)GlcNAc(b1-3)Gal(b1-4)GlcNAc(b1-3)Gal(b1-4)GlcNAc
# Procedure, shortened: as §1
# [13] = molecular target: Fuc(a1-2)[GalNAc(a1-4)]Gal(b1-4)GlcNAc
# Procedure, shortened: as §1
# [14] = molecular target: Fuc(a1-3)[Gal(b1-4)]GlcNAc(b1-2)Man(a1-3)[Fuc(a1-3)[Gal(b1-4)]GlcNAc(b1-2)Man(a1-6)]Man(b1-4)GlcNAc(b1-4)[Fuc(a1-6)]GlcNAc
# Procedure, shortened: as §1
# [15] = molecular target: Fuc(a1-3)[Gal(b1-4)]GlcNAc(b1-3)GalNAc
# Procedure, shortened: as §1
# [16] = molecular target: Gal(a1-3)Gal(b1-3)GlcNAc(b1-6)GalNAc
# Procedure, shortened: as §1
# [17] = molecular target: Gal(a1-3)Gal(b1-3)[Fuc(a1-4)]GlcNAc(b1-2)Man(a1-3)[Gal(a1-3)Gal(b1-3)[Fuc(a1-4)]GlcNAc(b1-2)Man(a1-6)]Man(b1-4)GlcNAc(b1-4)GlcNAc
# Procedure, shortened: as §1
# [18] = molecular target: Gal(a1-3)Gal(b1-4)Glc
# Procedure, shortened: as §1
# [19] = molecular target: Gal(a1-3)Gal(b1-4)GlcNAc(b1-3)GalNAc
# Procedure, shortened: as §1
# [20] = molecular target: Gal(b1-3)GlcNAc(b1-3)Gal(b1-4)GlcNAc(b1-2)[Gal(b1-3)GlcNAc(b1-3)Gal(b1-4)GlcNAc(b1-6)]Man(a1-6)[Gal(b1-3)GlcNAc(b1-3)Gal(b1-4)GlcNAc(b1-2)Man(a1-3)]Man(b1-4)GlcNAc(b1-4)[Fuc(a1-6)]GlcNAc
# Procedure, shortened: as §1
# [21] = molecular target: Gal(b1-4)GlcNAc(b1-2)Man(a1-3)[Gal(b1-4)GlcNAc(b1-2)Man(a1-6)]Man(b1-4)GlcNAc(b1-4)GlcNAc
# Procedure, shortened: as §1
# [22] = molecular target: Gal(b1-4)GlcNAc(b1-2)[Gal(b1-4)GlcNAc(b1-4)]Man(a1-3)[Gal(b1-4)GlcNAc(b1-2)[Gal(b1-4)GlcNAc(b1-6)]Man(a1-6)]Man(b1-4)GlcNAc(b1-4)GlcNAc
# Procedure, shortened: as §1
# [23] = molecular target: Gal(b1-4)GlcNAc(b1-2)[Gal(b1-4)GlcNAc(b1-6)]Man(a1-6)[Gal(b1-4)GlcNAc(b1-2)Man(a1-3)]Man(b1-4)GlcNAc(b1-4)[Fuc(a1-6)]GlcNAc
# Procedure, shortened: as §1
# [24] = molecular target: Gal(b1-4)GlcNAc(b1-3)Gal(b1-4)GlcNAc(b1-2)[Gal(b1-4)GlcNAc(b1-3)Gal(b1-4)GlcNAc(b1-6)]Man(a1-6)[Gal(b1-4)GlcNAc(b1-3)Gal(b1-4)GlcNAc(b1-2)Man(a1-3)]Man(b1-4)GlcNAc(b1-4)GlcNAc
# Procedure, shortened: as §1
# [25] = molecular target: Gal3S(b1-3)[Fuc(a1-4)]GlcNAc
# Procedure, shortened: as §1
# [26] = molecular target: GalNAc(a1-3)GalNAc
# Procedure, shortened: as §1
# [27] = molecular target: GalNAc(a1-3)GalNAc(b1-3)Gal(a1-4)Gal(b1-4)GlcNAc
# Procedure, shortened: as §1
# [28] = molecular target: GalNAc(b1-3)Gal(a1-6)Gal(b1-4)Glc
# Procedure, shortened: as §1
# [29] = molecular target: GalNAc(b1-4)GlcNAc(b1-2)Man
# Procedure, shortened: as §1
# [30] = molecular target: GalNAc3S(b1-4)[Fuc(a1-3)]GlcNAc
# Procedure, shortened: as §1
binder,measurement,setting,value
B1,glycan array binding signal (z-score),[1],-0.306
same,glycan array binding signal (z-score),[2],2.81
same,glycan array binding signal (z-score),[3],-0.377
same,glycan array binding signal (z-score),[4],-0.246
same,glycan array binding signal (z-score),[5],-0.407
same,glycan array binding signal (z-score),[6],2.85
same,glycan array binding signal (z-score),[7],-0.481
same,glycan array binding signal (z-score),[8],-0.495
same,glycan array binding signal (z-score),[9],3.55
same,glycan array binding signal (z-score),[10],2.83
same,glycan array binding signal (z-score),[11],2.03
same,glycan array binding signal (z-score),[12],1.93
same,glycan array binding signal (z-score),[13],3.15
same,glycan array binding signal (z-score),[14],-0.501
same,glycan array binding signal (z-score),[15],-0.391
same,glycan array binding signal (z-score),[16],2.9
same,glycan array binding signal (z-score),[17],-0.322
same,glycan array binding signal (z-score),[18],-0.483
same,glycan array binding signal (z-score),[19],-0.475
same,glycan array binding signal (z-score),[20],0.077
same,glycan array binding signal (z-score),[21],-0.447
same,glycan array binding signal (z-score),[22],-0.517
same,glycan array binding signal (z-score),[23],-0.504
same,glycan array binding signal (z-score),[24],1.87
same,glycan array binding signal (z-score),[25],-0.306
same,glycan array binding signal (z-score),[26],2.37
same,glycan array binding signal (z-score),[27],1.97
same,glycan array binding signal (z-score),[28],2.84
same,glycan array binding signal (z-score),[29],2.86
same,glycan array binding signal (z-score),[30],-0.502
